Results on 40 compounds are retold here after PubChem BioAssay (NCI).

Each structure is given as a SMILES string. The panel holds about 79,000 compounds, 15% with a hit somewhere; the sample as a whole holds those more often. Activity calls are given as the source filed them. Cut-off read from the data, not from the text of the source: active = growth inhibition above about 70%; inactive = the rest.

A short description of one assay: NCI Yeast Anticancer Drug Screen. Data for the sgs1 mgt1 strain (AID 161).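 Note: 0% = growth of cultures given vehicle only.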 Conditions: S. cerevisiae sgs1 mgt1 strain, at 50.0 µM, hits give high values. The procedure, abridged:
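Genetically altered yeast, compound exposure, growth inhibition relative to vehicle.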
Consider `CC(=O)c1c(P(=O)(OC(C)C)OC(C)C)nn(-c2ccc([N+](=O)[O-])cc2)c1C`, for which the growth inhibition is 22.1% (inactive).

Turning to `COc1ccc(C2(C)OCCCC2([NH-])C[NH-])cc1.[Cl][Pt+2][Cl]` (stereo not given), the growth inhibition is -2.95% (inactive).

`O=C1C2CCCCC2C(=O)N1O` (stereo not given): the growth inhibition is 18.8% (inactive).

For `c1ccc2c3c(ccc2c1)CCC3`, the growth inhibition was -35% (inactive).

For the compound `Cc1cccc(OS(=O)(=O)c2ccccc2)c1`, the growth inhibition was 36% (inactive).

In the case of `O=C1OCC(CN2CCC(n3c(=O)[nH]c4ccccc43)CC2)=C1c1ccccc1`, the growth inhibition was -7.15% (inactive).

Take `O=C(O)/C=C\c1ccc(OC(=O)c2ccccc2)cc1`: the growth inhibition was -21% (inactive).

With `C=CCC1=C(C)C[C@@H]2CCC(=O)C=C12`, the growth inhibition was -8.5% (inactive).

In the case of `O=c1c2cc3c(cc2[nH]c2ncccc12)OCO3`, the growth inhibition is 2.85% (inactive).

As to `NC(CCCC(N)C(=O)c1ccccc1)C(=O)c1ccccc1` (stereo not given), the growth inhibition was -1.5% (inactive).

For `CC(=O)NC1=C(C)C(=O)c2c(nc3n2CCC3OC(=O)c2ccccc2)C1=N` (stereo not given), the growth inhibition is 22% (inactive).

Consider `COC(=O)C1(C(=O)OC)OC(c2ccc(OC)cc2)[C@H]2C(=O)N(C)C(=O)[C@H]21` (stereo not given in full), for which the growth inhibition is 3.1% (inactive).

Consider `CCOC(=O)c1ccc(N=Cc2cccs2)cc1`, for which the growth inhibition is 17.1% (inactive).

Regarding `CSc1nc(NN)c([N+](=O)[O-])c(SC)n1`, the growth inhibition is 1.2% (inactive).

With `COC(=O)c1ccc(OCc2ccc3nc(OC)c(OC)nc3c2)cc1`, the growth inhibition was -50.1% (inactive).

Regarding `O=S(=O)(CCl)Nc1ccncc1`, the growth inhibition is -25.6% (inactive).

In the case of `CCOC(=O)c1ccc(NC(=O)Oc2ccc(SC)cc2)cc1`, the growth inhibition was 0.4% (inactive).

As to `CC(=O)Nc1ccc2c(=O)cc[nH]c2n1`, the growth inhibition is 2.4% (inactive).

With `C=C(Cl)C(C)(Cl)CCC(Cl)C(C)(C)Cl` (stereo not given), the growth inhibition is 29.6% (inactive).

For `COC(=O)c1[nH]c(=O)[nH]c(=S)c1N`, the growth inhibition was -10.6% (inactive).

Take `CCC/C=N/NC(=O)CCCCCCCCCCCCCCCCC`: the growth inhibition was 16.9% (inactive).

Turning to `O=[N+]([O-])c1ccccc1-c1ccccc1CO`, the growth inhibition is -41.4% (inactive).

Turning to `CC[Si](C)(C)COC(N)=O`, the growth inhibition is -12.4% (inactive).

Consider `CCCCCCCCCCC(CCCCCCCCCC)C1CCCC1`, for which the growth inhibition was 0.7% (inactive).

Turning to `C[N+](C)(C)Cc1ccc2ccccc2c1CC(O)(c1ccccc1)c1ccccc1`, the growth inhibition was 19.1% (inactive).

On to `CC/C=C/CC(=O)NCc1ccc(O)c(OC)c1`, for which the growth inhibition was -7.95% (inactive).

`COc1ccc(S(=O)(=O)N/N=C\c2cc(I)cc(I)c2O)cc1`: the growth inhibition is 25.2% (inactive).

On to `CCC(=C(c1ccc(OCc2ccccc2)cc1)c1ccc(OCc2ccccc2)cc1)c1ccc(OC)cc1`, for which the growth inhibition was 9.45% (inactive).

For `O=C1/C(=N\N(C(=O)c2ccccc2)c2ccccc2)c2cccc3cccc1c23`, the growth inhibition is 20.4% (inactive).

Consider `CC(=O)Nc1ccc2oc(=O)[nH]c(=O)c2c1`, for which the growth inhibition is 6.3% (inactive).

For the compound `[Cl][Pt+2][Cl].[NH-]CC(O)c1ccc2oc3ccccc3c2c1.[NH-]CC(O)c1ccc2oc3ccccc3c2c1` (stereo not given), the growth inhibition is -30.6% (inactive).

On to `Cc1cc(N(CCCOS(C)(=O)=O)CCCOS(C)(=O)=O)ccc1C=Nc1cc(Cl)c(O)c(Cl)c1`, for which the growth inhibition is 62.8% (inactive).

Consider `CCOCCOC(=O)c1ccc(C(N)=NC)cc1`, for which the growth inhibition is 5.2% (inactive).

Turning to `Cn1c(=O)c2c3ccccc3c(C(=O)c3ccccc3)n2c2ccccc21`, the growth inhibition was 27.4% (inactive).

In the case of `Nc1nc(Cl)cc(Oc2ccc(Cl)cc2)n1`, the growth inhibition was 22.6% (inactive).

With `CCCNC(=O)c1cccc(-c2cccc(C(=O)NCCC)c2)c1`, the growth inhibition was 28.4% (inactive).

As to `O=C(NC1CCCCC1)/C(=C\c1ccc(/C=C(/NC(=O)c2ccccc2)C(=O)NC2CCCCC2)cc1)NC(=O)c1ccccc1`, the growth inhibition is 9.5% (inactive).

`CC(=O)OCC1COC(C2CC=CCC2C)O1` (stereo not given): the growth inhibition was -8.35% (inactive).

Regarding `CC(C)(C)Nc1ccc([N+](=O)[O-])cc1[N+](=O)[O-]`, the growth inhibition was 6.6% (inactive).

In the case of `CNc1ccc(OC)cc1`, the growth inhibition was -13.4% (inactive).

The nature of the next assay: NCI Yeast Anticancer Drug Screen. Data for the cln2 rad14 strain (AID 165).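 Note: 0% = growth equal to vehicle treated cultures.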 Conditions: S. cerevisiae cln2 rad14 strain, at 50.0 µM, hits give high values. Put shortly:
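Test compounds were added to cln2 rad14 yeast cultures; inhibition of growth was then determined by comparison with vehicle treatment.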
Take `CC(=O)c1c(P(=O)(OC(C)C)OC(C)C)nn(-c2ccc([N+](=O)[O-])cc2)c1C`: the growth inhibition is -0.95% (inactive).

With `COc1ccc(C2(C)OCCCC2([NH-])C[NH-])cc1.[Cl][Pt+2][Cl]` (stereo not given), the growth inhibition is 21.6% (inactive).

As for `O=C1C2CCCCC2C(=O)N1O` (stereo not given), the growth inhibition is 16.6% (inactive).

For `c1ccc2c3c(ccc2c1)CCC3`, the growth inhibition is 10% (inactive).

In the case of `Cc1cccc(OS(=O)(=O)c2ccccc2)c1`, the growth inhibition is 8.1% (inactive).

Consider `O=C1OCC(CN2CCC(n3c(=O)[nH]c4ccccc43)CC2)=C1c1ccccc1`, for which the growth inhibition is -25.7% (inactive).

As for `O=C(O)/C=C\c1ccc(OC(=O)c2ccccc2)cc1`, the growth inhibition is -24.6% (inactive).

On to `C=CCC1=C(C)C[C@@H]2CCC(=O)C=C12`, for which the growth inhibition was 11.2% (inactive).

Turning to `O=c1c2cc3c(cc2[nH]c2ncccc12)OCO3`, the growth inhibition was 13.8% (inactive).

For the compound `NC(CCCC(N)C(=O)c1ccccc1)C(=O)c1ccccc1` (stereo not given), the growth inhibition was -15.5% (inactive).

On to `CC(=O)NC1=C(C)C(=O)c2c(nc3n2CCC3OC(=O)c2ccccc2)C1=N` (stereo not given), for which the growth inhibition was 6% (inactive).

Take `COC(=O)C1(C(=O)OC)OC(c2ccc(OC)cc2)[C@H]2C(=O)N(C)C(=O)[C@H]21` (stereo not given in full): the growth inhibition was -8.7% (inactive).

In the case of `CCOC(=O)c1ccc(N=Cc2cccs2)cc1`, the growth inhibition is 9.5% (inactive).

`CSc1nc(NN)c([N+](=O)[O-])c(SC)n1`: the growth inhibition is -2.65% (inactive).

Regarding `COC(=O)c1ccc(OCc2ccc3nc(OC)c(OC)nc3c2)cc1`, the growth inhibition was 7.35% (inactive).

For `O=S(=O)(CCl)Nc1ccncc1`, the growth inhibition is -77.2% (inactive).

`CCOC(=O)c1ccc(NC(=O)Oc2ccc(SC)cc2)cc1`: the growth inhibition was 8.95% (inactive).

With `CC(=O)Nc1ccc2c(=O)cc[nH]c2n1`, the growth inhibition was 1.9% (inactive).

For the compound `C=C(Cl)C(C)(Cl)CCC(Cl)C(C)(C)Cl` (stereo not given), the growth inhibition was 42.5% (inactive).

In the case of `COC(=O)c1[nH]c(=O)[nH]c(=S)c1N`, the growth inhibition is -20.6% (inactive).

`CCC/C=N/NC(=O)CCCCCCCCCCCCCCCCC`: the growth inhibition was -8.2% (inactive).

For `O=[N+]([O-])c1ccccc1-c1ccccc1CO`, the growth inhibition was -23.4% (inactive).

With `CC[Si](C)(C)COC(N)=O`, the growth inhibition is -1.55% (inactive).

As for `CCCCCCCCCCC(CCCCCCCCCC)C1CCCC1`, the growth inhibition is -14.6% (inactive).

Take `C[N+](C)(C)Cc1ccc2ccccc2c1CC(O)(c1ccccc1)c1ccccc1`: the growth inhibition is 4.85% (inactive).

On to `CC/C=C/CC(=O)NCc1ccc(O)c(OC)c1`, for which the growth inhibition is 48.3% (inactive).

As for `COc1ccc(S(=O)(=O)N/N=C\c2cc(I)cc(I)c2O)cc1`, the growth inhibition is 14.6% (inactive).

Take `CCC(=C(c1ccc(OCc2ccccc2)cc1)c1ccc(OCc2ccccc2)cc1)c1ccc(OC)cc1`: the growth inhibition was -0.3% (inactive).

With `O=C1/C(=N\N(C(=O)c2ccccc2)c2ccccc2)c2cccc3cccc1c23`, the growth inhibition is 12.2% (inactive).

In the case of `CC(=O)Nc1ccc2oc(=O)[nH]c(=O)c2c1`, the growth inhibition is 9.9% (inactive).

Regarding `[Cl][Pt+2][Cl].[NH-]CC(O)c1ccc2oc3ccccc3c2c1.[NH-]CC(O)c1ccc2oc3ccccc3c2c1` (stereo not given), the growth inhibition was -21.1% (inactive).

As for `Cc1cc(N(CCCOS(C)(=O)=O)CCCOS(C)(=O)=O)ccc1C=Nc1cc(Cl)c(O)c(Cl)c1`, the growth inhibition is 8.65% (inactive).

`CCOCCOC(=O)c1ccc(C(N)=NC)cc1`: the growth inhibition is -8.15% (inactive).

`Cn1c(=O)c2c3ccccc3c(C(=O)c3ccccc3)n2c2ccccc21`: the growth inhibition is 25.9% (inactive).

As to `Nc1nc(Cl)cc(Oc2ccc(Cl)cc2)n1`, the growth inhibition is 2.5% (inactive).

For the compound `CCCNC(=O)c1cccc(-c2cccc(C(=O)NCCC)c2)c1`, the growth inhibition is 12.3% (inactive).

For `O=C(NC1CCCCC1)/C(=C\c1ccc(/C=C(/NC(=O)c2ccccc2)C(=O)NC2CCCCC2)cc1)NC(=O)c1ccccc1`, the growth inhibition was -34.5% (inactive).

For `CC(=O)OCC1COC(C2CC=CCC2C)O1` (stereo not given), the growth inhibition is 4.05% (inactive).

Turning to `CC(C)(C)Nc1ccc([N+](=O)[O-])cc1[N+](=O)[O-]`, the growth inhibition was 7.95% (inactive).

As to `CNc1ccc(OC)cc1`, the growth inhibition was -1% (inactive).
